Test [1] deals with Vero E6 infected with SARS-CoV-2. Description: morphology score (similarity to uninfected cells); higher = more like uninfected cells. The conditions noted are these: 24 h.
The test system is the same in test [2]. Description: SARS-CoV-2 infection rate relative to infected DMSO; higher = more infection, active = 60 or less. The settings on record: 24 h.

For 25 molecules, morphology score and SARS-CoV-2 infection rate results are on record in the supplement of paper PMC13380429.

In test [1], `CCCCCCCCCCCCC/C=C/[C@@H](O)[C@@H](N)CO[P@](=O)(O)OCC[N+](C)(C)C` [sphingosylphosphorylcholine] (10 µM) yielded a morphology score of 0.000181. Also, the SARS-CoV-2 infection rate in test [2] is 112% (inactive).
In turn, `COc1cc2c(NC3CCN(C)CC3)nc(N3CCCN(C)CC3)nc2cc1OCCCN(C)C` (10 µM) had a morphology score in test [1] of 0.124. Moreover, in test [2], the SARS-CoV-2 infection rate was 116% (inactive).
On to `NC(=O)c1nc(F)cnc1O` [Favipiravir] (10 µM), for which the morphology score in test [1] is 0.0924. The SARS-CoV-2 infection rate in test [2] is 108% (inactive).
For the molecule `CC(C)(N)Cc1ccccc1` [phentermine] (10 µM), the morphology score in test [1] was -0.154. In test [2], the SARS-CoV-2 infection rate was 118% (inactive).
The corresponding values for `Cc1c(CC(C)(C)C(=O)O)n(Cc2ccc(Cl)cc2)c2ccc(F)cc12` (10 µM) are -0.214 and 113% (inactive).
The like results for `O=C1[C@@H]2[C@H]3CC[C@H](C3)[C@@H]2C(=O)N1CCCCN1CCN(c2ncccn2)CC1` [tandospirone] (10 µM) were, in that order, -0.0978 and 99% (inactive).
The corresponding values for `CC1(C)O[C@@H]2C[C@H]3[C@@H]4CCC5=CC(=O)CC[C@]5(C)[C@@]4(F)[C@@H](O)C[C@]3(C)[C@]2(C(=O)CCl)O1` [halcinonide] (10 µM) are 0.157 and 106% (inactive).
`CCOc1ccc(C[C@H]2NC(=O)CCSSC[C@@H](C(=O)N3CCC[C@H]3C(=O)N[C@@H](CCCN)C(=O)NCC(N)=O)NC(=O)[C@H](CC(N)=O)NC(=O)[C@H]([C@@H](C)O)NC(=O)[C@H]([C@@H](C)CC)NC2=O)cc1` [atosiban] (10 µM) came in with a morphology score in test [1] of 0.175. Also, in test [2], the SARS-CoV-2 infection rate was 91% (inactive).
For the molecule `N=C(N)NC(=N)Nc1ccccc1` [1-phenylbiguanide] (10 µM), the morphology score in test [1] was found to be 0.219. The SARS-CoV-2 infection rate in test [2] was 86.5% (inactive).
The corresponding values for `N[C@@]1(C(=O)O)CC[C@H]2[C@H](C(=O)O)[C@H]21` [eglumetad] (10 µM) are -0.0541 and 114% (inactive).
With `O=C1CC[C@@](c2ccccc2)(C2CCN(Cc3ccc(I)cc3)CC2)C(=O)N1` [iododexetimide] (10 µM), in test [1], the morphology score is -0.0136. Moreover, the SARS-CoV-2 infection rate in test [2] is 100% (inactive).
On to `O=C(N[C@H]1CN2CCC1CC2)c1ccc(Cl)cc1` (10 µM), for which the morphology score in test [1] was -0.0585. Besides, the SARS-CoV-2 infection rate in test [2] is 99.5% (inactive).
`Nc1nc(O)c2ncn(CCC(CO)CO)c2n1` [penciclovir] (10 µM) displayed a morphology score in test [1] of 0.0743. Further, in test [2], the SARS-CoV-2 infection rate is 93.5% (inactive).
The like results for `Cc1ncc(-c2ccnc(Nc3ccc(S(C)(=O)=O)cc3)n2)n1C(C)C` (0.833333 µM) were, in that order, -0.165 and 99.5% (inactive).
The corresponding values for `CCCCCOc1ccc(-c2cc(-c3ccc(C(=O)N[C@H]4C[C@@H](O)[C@@H](O)NC(=O)[C@@H]5[C@@H](O)[C@@H](C)CN5C(=O)[C@H]([C@H](O)CC(N)=O)NC(=O)[C@H]([C@H](O)[C@@H](O)c5ccc(O)c(OS(=O)(=O)O)c5)NC(=O)[C@@H]5C[C@@H](O)CN5C(=O)[C@H]([C@@H](C)O)NC4=O)cc3)no2)cc1` [micafungin] (10 µM) are 0.0545 and 94.5% (inactive).
The molecule `Oc1c(Cl)cc(Cl)cc1Sc1cc(Cl)cc(Cl)c1O` [bithionol] (10 µM) showed a morphology score in test [1] of -0.096. Further, the SARS-CoV-2 infection rate in test [2] is 106% (inactive).
In test [1], `COc1ccccc1N1CCN(CCCCN2C(=O)c3ccccc3C2=O)CC1` (10 µM) had a morphology score of 0.185. Moreover, the SARS-CoV-2 infection rate in test [2] is 99% (inactive).
The corresponding values for `CC(=O)Oc1ccccc1C(=O)Nc1ncc([N+](=O)[O-])s1` [nitazoxanide] (10 µM) are 0.224 and 88% (inactive).
Turning to `CC(C)n1c(/C=C/[C@@H](O)C[C@@H](O)CC(=O)O)c(-c2ccc(F)cc2)c2ccccc21` [fluvastatin] (0.833333 µM), in test [1], the morphology score is -0.082. Also, the SARS-CoV-2 infection rate in test [2] was 115% (inactive).
Consider `N#Cc1ccccc1OCC(O)CNCCNC(=O)Nc1ccccc1` (stereo not given) (10 µM), for which, in test [1], the morphology score is -0.0291. Besides, in test [2], the SARS-CoV-2 infection rate is 109% (inactive).
In turn, `CCOC(=O)[C@H](CCc1ccccc1)N[C@@H](C)C(=O)N1Cc2cc(OC)c(OC)cc2C[C@H]1C(=O)O` [moexipril] (10 µM) yielded a morphology score in test [1] of 0.183. Further, the SARS-CoV-2 infection rate in test [2] was 90% (inactive).
With `CC(=O)N1CCC(NC(=O)c2ccc(F)cc2)CC1` (10 µM), the morphology score in test [1] is 0.0529. Also, in test [2], the SARS-CoV-2 infection rate was 110% (inactive).
The corresponding values for `CCCCCCN(CCCCCC)C(=O)Cc1c(-c2ccc(F)cc2)[nH]c2ccccc12` (10 µM) are -0.0301 and 106% (inactive).
Molecule `C[C@]12C=CC(=O)N[C@@H]1CC[C@@H]1[C@@H]2CC[C@]2(C)[C@@H](C(=O)Nc3cc(C(F)(F)F)ccc3C(F)(F)F)CC[C@@H]12` [dutasteride] (10 µM) showed a morphology score in test [1] of 0.111. Further, the SARS-CoV-2 infection rate in test [2] was 111% (inactive).
The like results for `CC(C)(C)NCC(O)CSc1nc(-c2ccc(C(N)=O)s2)cs1` (stereo not given) [arotinolol] (10 µM) were, in that order, 0.0582 and 106% (inactive).
